We go through 10 molecules from PMC5540273 (PLoS ONE, 2017).

Common to all, as to details: concentration: 1 μM, replicates: in singlicate; n = 1
In experiment [1] the test system is CSF1R-autoinhibited.
The subject of experiment [2] is CSF1R.
Experiment [3] deals with CSK.
Experiment [4] deals with CSNK1A1L.
Experiment [5] has as its system CSNK1A1.
Experiment [6] relates to CSNK1D.
The test system of experiment [7] is CSNK1E.
Experiment [8] has as its system CSNK1G1.
Experiment [9] has as its system CSNK1G2.
Experiment [10] has as its system CSNK1G3.
Experiment [11] has as its system CSNK2A1.
For experiment [12], the system named is CSNK2A2.
Experiment [13] deals with T1, CTK.
T1 construct: gene MATK

For experiment [14], the system named is DAPK1.
Experiment [15] relates to DAPK2.
Experiment [16] has as its system DAPK3.
Experiment [17] has as its system T2, DCAMKL1.
T2 construct: gene DCLK1

Experiment [18] concerns T3, DCAMKL2.
T3 construct: gene DCLK2

Experiment [19] deals with T4, DCAMKL3.
T4 construct: gene DCLK3

Experiment [20] concerns DDR1.

Structures are written as SMILES.
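Further: KINOMEscan kinase panel screen.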

Consider `Fc1cccc(COc2ccc(Nc3ncnc4cc[nH]c34)cc2Cl)c1`, for which the “%Inh” value in experiment [1] was 0%; in [2], 6%; in experiment [3] it was 24%; in [4], 6%; in experiment [5], 2%; in experiment [6] it was 0%. Also, the “%Inh” value in experiment [7] is given as 10%; in [8], 18%; in experiment [9], 18%; in experiment [10], 4%; in experiment [11] it was 36%; in experiment [12], 22%. In addition, the “%Inh” value worked out at 53% in experiment [13]; 20% in [14]; 45% in experiment [15]; 22% in experiment [16]; 29% in [17]; 8% in [18]. The results for the “%Inh” value in experiment [19] and in [20] were 8% and 9%, respectively.
With `COc1ccc(Nc2nccc(N3CCC(NC(=O)Nc4ccc5c(c4)OCO5)C3)n2)cc1` (centres unmarked) [GSK1379745], the “%Inh” value in [1] is 16%; in [2], 0%; in [3], 0%; in experiment [4], 24%; in experiment [5], 0%; in experiment [6] it was 83%. Besides, the “%Inh” value is reported as 22% in [7]; 1% in experiment [8]; 2% in experiment [9]; 16% in experiment [10]; 5% in [11]; 0% in experiment [12]. Further, the “%Inh” value in experiment [13] amounted to 0%; in experiment [14], 26%; in experiment [15], 14%; in experiment [16], 17%; in experiment [17], 0%; in experiment [18], 14%. Besides, the “%Inh” value in experiment [19] is recorded as 0%; in experiment [20] it was 15%.
Turning to `CNc1nccc(-c2c(-c3ccc(F)cc3)ncn2CCCN2CCOCC2)n1` [SB-222516], the “%Inh” value is listed as 0% in [1]; 0% in experiment [2]; 0% in experiment [3]; 2% in experiment [4]; 0% in experiment [5]; 8% in [6]. In addition, the “%Inh” value is 19% in experiment [7]; 4% in experiment [8]; 10% in [9]; 4% in experiment [10]; 6% in experiment [11]; 5% in [12]. The “%Inh” value in experiment [13] is given as 0%; in experiment [14] it was 0%; in experiment [15], 0%; in [16], 15%; in experiment [17], 8%; in experiment [18] it was 0%. Besides, the “%Inh” value in experiment [19] is recorded as 19%; in experiment [20] it was 0%.
As for `CCc1nc(-c2cccc(N(C)S(=O)(=O)c3ccccc3)c2)c(-c2ccnc(Nc3ccc(N4CCN(C(C)=O)CC4)nc3)n2)s1` [GSK1645895], the “%Inh” value in [1] stood at 0%; in experiment [2] it was 17%; in experiment [3], 50%; in [4], 0%; in experiment [5], 0%; in [6], 2%. For the same molecule, the “%Inh” value was 55% in experiment [7]; 20% in experiment [8]; 0% in experiment [9]; 26% in experiment [10]; 18% in experiment [11]; 6% in [12]. Moreover, the “%Inh” value worked out at 0% in experiment [13]; 21% in experiment [14]; 0% in experiment [15]; 4% in experiment [16]; 10% in [17]; 0% in [18]. Further, the “%Inh” value is reported as 4% in [19] and 44% in experiment [20].
`Cl.O=S(=O)(c1cccc(F)c1)c1ccc(Nc2ncnc3cc(Br)sc23)cc1Cl` [GSK306886]: the “%Inh” value in experiment [1] is on record as 0%; in experiment [2], 8%; in experiment [3], 30%; in experiment [4], 0%; in experiment [5], 0%; in experiment [6], 36%. Further, the “%Inh” value in experiment [7] is 22%; in [8], 0%; in experiment [9], 0%; in experiment [10], 33%; in experiment [11], 0%; in experiment [12], 37%. The “%Inh” value in experiment [13] is given as 0%; in [14], 8%; in [15], 0%; in experiment [16], 47%; in experiment [17] it was 6%; in experiment [18], 0%. Besides, the “%Inh” value in experiment [19] is 9%; in experiment [20], 2%.
As to `c1ccc(-c2ccc3c(-c4ccnc(Nc5ccc6c(c5)OCCO6)n4)cnn3n2)cc1` [GW818941], the “%Inh” value in [1] is on record as 0%; in [2] it was 1%; in [3], 84%; in experiment [4], 0%; in experiment [5] it was 40%; in experiment [6], 8%. Also, the “%Inh” value in experiment [7] is listed as 0%; in experiment [8], 1%; in experiment [9] it was 11%; in [10], 27%; in [11] it was 18%; in experiment [12] it was 9%. Moreover, the “%Inh” value in experiment [13] is 2%; in experiment [14] it was 0%; in [15], 0%; in experiment [16], 0%; in [17] it was 0%; in experiment [18] it was 0%. In addition, the “%Inh” value in experiment [19] and in experiment [20] was 0% in each case.
As for `Clc1ccc(-c2cc(-c3c[nH]nc3-c3ccccn3)ccn2)cc1` [GW681251], the “%Inh” value in experiment [1] is recorded as 0%; in experiment [2], 8%; in experiment [3] it was 0%; in experiment [4], 1%; in experiment [5], 18%; in experiment [6], 42%. Besides, the “%Inh” value in [7] was 33%; in experiment [8], 0%; in [9], 0%; in experiment [10], 0%; in experiment [11], 0%; in [12], 21%. Moreover, the “%Inh” value in [13] was determined as 0%; in experiment [14], 0%; in experiment [15], 0%; in experiment [16] it was 30%; in experiment [17], 0%; in [18] it was 0%. Also, the results for the “%Inh” value in experiment [19] and in experiment [20] were 0% and 73%, respectively.
As to `Cc1ccc(O)cc1Nc1cc(C(F)(F)F)nc2ccc(-c3ccncc3)cc12` [GW630823], the “%Inh” value in experiment [1] was determined as 0%; in experiment [2], 3%; in experiment [3], 0%; in experiment [4], 23%; in experiment [5] it was 4%; in [6], 15%. The “%Inh” value was 0% in [7]; 6% in experiment [8]; 1% in experiment [9]; 5% in experiment [10]; 0% in experiment [11]; 2% in [12]. For the same molecule, the “%Inh” value came out at 2% in experiment [13]; 16% in experiment [14]; 17% in experiment [15]; 11% in experiment [16]; 25% in experiment [17]; 0% in experiment [18]. In addition, the “%Inh” value was 15% in [19] and 40% in experiment [20].
For `O=C(c1ccc(-c2cc(-c3c[nH]nc3-c3ccccn3)ccn2)cc1)N1CCCC1` [GW792479], the “%Inh” value in experiment [1] stood at 0%; in experiment [2], 0%; in experiment [3] it was 17%; in experiment [4], 0%; in experiment [5], 59%; in experiment [6], 49%. Besides, the “%Inh” value in experiment [7] is on record as 30%; in [8] it was 9%; in [9] it was 9%; in [10], 0%; in [11] it was 0%; in experiment [12], 0%. The “%Inh” value came out at 0% in experiment [13]; 0% in [14]; 33% in [15]; 85% in experiment [16]; 19% in [17]; 10% in experiment [18]. The “%Inh” value in [19] and in experiment [20] was 0% each time.
`C[C@@H]1CCN(C(=O)CO)C[C@@H]1N(C)c1ncnc2[nH]ccc12`: the “%Inh” value in experiment [1] turned out to be 19%; in [2], 8%; in experiment [3] it was 21%; in [4] it was 0%; in [5] it was 33%; in experiment [6] it was 6%. For the same molecule, the “%Inh” value was found to be 0% in experiment [7]; 0% in [8]; 0% in [9]; 10% in experiment [10]; 0% in [11]; 0% in experiment [12]. Moreover, the “%Inh” value was found to be 14% in [13]; 2% in experiment [14]; 7% in experiment [15]; 10% in experiment [16]; 6% in experiment [17]; 0% in experiment [18]. Also, the “%Inh” value in experiment [19] is 90%; in experiment [20], 0%.
